An excerpt weighted towards active compounds, which were near 1.5% of everything screened.
USP2a inh – USP2a (human) protease inhibition; USP2a enzymatic assay, qHTS inhibition; 0.1% of 60,000 active; Potency, µM (doses to about 38.3 µM), hits mostly inhibitors; further: nearly all actives have a fitted effect of over 60% in size
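20 nM USP2 core + cpd, 30 min RT; add 20 nM Ub-PLA2/20 uM NBD C6-HPC; read Ex460/Em535 at 0 h and 2.5 h. Normalized to NEM; qHTS curve fit/classification.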
BRCT inh red – disrupts BRCA1 BRCT binding to phosphoprotein, red fluorophore readout; P38398; BRCT-phosphopeptide binding, red fluorescence polarization; Potency, µM (highest dose often 76.9 µM), actives largely listed as inhibitors; 0.03% of 75,000 active
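Rhodamine-labelled pBACH1 10-mer (100 nM) bound to BRCT domain (100 nM) at pH 7.3; compounds incubated 12 min room temperature, polarization read. Free peptide defines full inhibition; unlabelled decapeptide titrated as control.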
Casp7 inh – allosteric or competitive inhibitors of human caspase-7. P55210. recombinant caspase-7, Ac-DEVD-AFC fluorescence rate. Potency, µM (doses to about 57.5 µM), usual class: inhibitors. 0.02% of 75,000 active. AID 889; active means well fitted inhibition curve with a large enough effect in the main read-out, with a control signal flat, not every such curve was filed as active; inconclusive means small, poorly fitted or top-dose-only effect, or a change in a side signal
15-hLO inh – 15-hLO (ALOX15) enzyme inhibition | purified 15hLO-1, xylenol orange hydroperoxide absorbance | Potency, µM (doses to about 57.1 µM), most hits filed as inhibitors | 1.4% of 74,000 active; further: nearly all actives have a fitted effect of over 55% in size
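Hydroperoxide formed from arachidonic acid (50 uM) by purified human 15hLO-1 (40 nM) oxidizes ferrous iron, and the ferric-xylenol orange complex is read at 573 versus 405 nm. Compounds were preincubated 15 min; reaction ran 6 min at room temperature.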
Caspase-1 inhib – allosteric or competitive inhibitors of human caspase-1; P29466; Caspase-1 enzyme, Ac-WEHD-AFC fluorogenic rate; Potency, µM (series often up to 57.5 µM), actives largely listed as inhibitors; 0.03% of 75,000 active
Target sequence (P29466 120-297 limits assumed): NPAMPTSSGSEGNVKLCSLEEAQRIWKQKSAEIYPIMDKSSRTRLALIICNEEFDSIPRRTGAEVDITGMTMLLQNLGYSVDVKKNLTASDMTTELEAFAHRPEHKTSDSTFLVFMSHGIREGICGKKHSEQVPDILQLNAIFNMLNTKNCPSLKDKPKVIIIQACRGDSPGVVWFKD
Target sequence (P29466 317-404 limits assumed): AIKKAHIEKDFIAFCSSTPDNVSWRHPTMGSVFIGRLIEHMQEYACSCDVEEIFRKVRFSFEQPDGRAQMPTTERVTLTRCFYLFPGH
BRCT PPI green – blocks human BRCA1 BRCT binding to phosphopeptide, green readout; P38398; BRCA1 BRCT-phosphopeptide binding, green fluorescence polarization; Potency, µM (series often up to 76.9 µM), usual class: inhibitors; 0.05% of 75,000 active
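Fluorescence polarization: His-tagged BRCT (~35 kDa BRCA1 C-terminus, 250 nM) bound to 100 nM fluorescein-labeled phosphorylated 10-aa BACH1 peptide, pH 7.3 phosphate buffer with DTT and Tween 20. Compounds incubated 12 min at room temperature; inhibition read as lowered polarization.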
Large screens that a line does not name were inactive. Unless noted, the call rests on the fitted dose curve; in most records, active means well fitted curve in the direction sought with a large enough effect; inconclusive means small, poorly fitted or top-dose-only effect, or another doubt; inactive means no such curve, though single readings can be large; an effect the other way counts as inactive or inconclusive.

C[N+]1(C)[C@@H]2CC[C@H]1CC(OC(=O)c1c[nH]c3ccccc13)C2 (some centres undefined)	15-hLO inh 16µM
O=S(=O)(NCCO)c1cc[c]([Sb](=[O])([OH])[OH])cc1	none (no result: USP2a inh)
CSC([N-]/N=C/c1cccc(C)n1)=[S]=[Cu].CS[C@H]([S-])[N-]/N=C/c1cccc(C)n1	15-hLO inh inconclusive (no result: USP2a inh)
CC(=O)O.CC(=O)O.[Cd]	USP2a inh 2.5µM, 15-hLO inh 16µM
CC(=O)[O-].CC(=O)[O-].CC(=O)[O-].[Cr+3]	none (no result: USP2a inh)
Cn1c(O)c(C=NCc2ccco2)c(=O)n(C)c1=O	15-hLO inh 32µM
C[C@@H]1Cc2cc3c(cc2C(c2ccc(N)cc2)=NN1)OCO3	15-hLO inh inconclusive
C=CCN1CCc2cccc3c2[C@@H]1Cc1ccc(O)c(O)c1-3	15-hLO inh inconclusive

Source: PubChem (National Center for Advancing Translational Sciences (NCATS))
